Screens: PubChem BioAssay, several laboratories
GLD-1 RNA inh – GLD-1-TGE RNA interaction inhibition (C. elegans); 320,000 tested, 0.44% active; purified GLD-1 + fluorescein TGE RNA, fluorescence polarization; Q17339; AID 2280; inhibition, % at 5.96 µM;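 active = percent inhibition above a per-plate cutoff, the plate mean of test compounds plus 3 SD, cut at about 30% in these data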;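 note: 0% = DMSO wells with GLD-1 and probe and 100% = wells lacking GLD-1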
Target sequence (Q17339 whole entry, looked up): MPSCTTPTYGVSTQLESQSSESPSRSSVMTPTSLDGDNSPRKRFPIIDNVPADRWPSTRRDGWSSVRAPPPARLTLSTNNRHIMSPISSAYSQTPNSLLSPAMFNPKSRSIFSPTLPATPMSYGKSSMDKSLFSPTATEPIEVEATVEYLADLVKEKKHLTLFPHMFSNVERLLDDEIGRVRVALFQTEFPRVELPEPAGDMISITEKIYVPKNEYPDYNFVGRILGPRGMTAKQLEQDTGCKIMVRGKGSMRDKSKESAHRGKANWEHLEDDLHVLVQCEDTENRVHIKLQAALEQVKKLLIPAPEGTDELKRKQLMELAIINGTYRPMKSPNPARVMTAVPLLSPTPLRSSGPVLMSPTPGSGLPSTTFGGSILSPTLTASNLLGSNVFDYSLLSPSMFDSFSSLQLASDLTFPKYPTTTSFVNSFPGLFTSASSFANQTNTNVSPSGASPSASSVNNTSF
Mcl1-Bid inh – Mcl-1/Bid interaction inhibition. TR-FRET Mcl-1/Bid-Dy647 peptide binding, 1536-well. inhibition, % at 21.7 µM. AID 1021. Q07820. 220,000 tested, 0.97% active;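 active = compounds that cut the binding signal by more than half at the single screening dose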;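 note: His-tagged Mcl-1 with europium anti-His antibody binding Bid BH3 peptide; 0% = Mcl-1 plus peptide wells and 100% = peptide-only wells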
Bcl-xL primary – Bcl-xL (human) inhibition | Q07817 | GST-Bcl-xL / FITC-Bim BH3 peptide fluorescence polarization | inhibition, % at 10.9 µM | 320,000 tested, 0.7% active | AID 2129;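 active = inhibition above the mean of all tested compounds plus 3 SD, cutoff set per campaign, cut at about 30% in these data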;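 note: 0% = DMSO wells and 100% = unlabeled Bim-BH3 peptide competitor; inhibitors lower millipolarization by displacing the labeled peptide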
Target sequence (Q07817 whole entry, looked up): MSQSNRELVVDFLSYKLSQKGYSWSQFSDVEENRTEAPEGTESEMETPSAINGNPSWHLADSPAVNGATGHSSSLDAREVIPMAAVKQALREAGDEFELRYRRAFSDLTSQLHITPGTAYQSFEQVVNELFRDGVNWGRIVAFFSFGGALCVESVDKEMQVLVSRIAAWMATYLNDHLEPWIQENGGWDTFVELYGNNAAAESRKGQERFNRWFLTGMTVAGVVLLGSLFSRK
Mcl-1 Bim block – human Bim-Mcl-1 interaction inhibition; Q07820; Bead-based flow cytometry, Bim peptide-Mcl-1 binding; inhibition, % at 10 µM; 190,000 tested, 0.1% active; AID 1009; in the data active = inhibition above about 40%;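 note: 0% = no compound tracer wells and 100% = peptide blocker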
MCL1-BIM inh – disrupts human MCL1 binding to BIM-BH3 peptide | inhibition, % at 10.9 µM | GST-MCL1 / FITC-Bim-BH3 fluorescence polarization | Q07820 | 320,000 tested, 0.68% active;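 active = inhibition above the mean inhibition of all tested compounds plus 3 SD, set per campaign, cut at about 40% in these data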;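 note: 0% = DMSO wells and 100% = unlabeled Bim-BH3 peptide control; higher means more loss of mP so more displacement of Bim peptide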
Mcl1-Noxa inh – Mcl-1/Noxa interaction inhibition; AID 1022; Q07820; TR-FRET Mcl-1/Noxa peptide binding, 2 h; inhibition, % at 21.7 µM; 220,000 tested, 1.5% active;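 active = compounds that cut the protein-peptide binding signal by more than 50% relative to plate controls in a single-dose test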;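 note: His-tagged Mcl-1 with rhodamine Noxa BH3 peptide and terbium anti-His antibody; 0% = Mcl-1 plus Noxa peptide wells and 100% = peptide-only wells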
Starred values were filed as active, the others as inactive; nt = no result given. Compounds with a hit are over-represented: about 2.3% of the library has one in this group of screens.

SMILES | GLD-1 RNA inh | Mcl1-Bid inh | Bcl-xL primary | Mcl-1 Bim block | MCL1-BIM inh | Mcl1-Noxa inh
Cc1cc(C)nc(N/N=C/C2=C(N3CCOCC3)C(=C/c3ccccc3)/CC2)n1 | 2.6 | -21.4 | 10.3 | -3.0 | 9.9 | 52.8*
COc1ccc(NC(=O)N(C)C[C@H]2Oc3c(NC(=O)C4CCCCC4)cccc3C(=O)N([C@H](C)CO)C[C@@H]2C)cc1 | 4.5 | nt | nt | nt | nt | nt
CN(CCO)c1nc(N)c2c(N)nc3c(c2c1C#N)CC(=O)N3C1CCCC1 | -0.6 | -22.7 | 25.6 | 3.0 | 37.9 | 46.2
C=CCc1ccc(OCCCN2CCCC(C)C2)c(OC)c1 (stereo not drawn) | 9.0 | 59.0* | 7.5 | -4.0 | 6.7 | 12.3
NS(=O)(=O)c1ccc(CCNC(=O)CN2C(=O)COc3ccc(S(=O)(=O)N4CCCC4)cc32)cc1 | -4.0 | nt | 4.3 | nt | 2.0 | nt
O=C(O)C(O)c1ccco1 (stereo not drawn) | nt | -25.1 | nt | -2.0 | nt | 67.3*
Oc1ccc(-c2csc(Nc3ncccn3)n2)cc1O | nt | -47.5 | nt | 0.0 | nt | 86.9*
CCCCOc1ccc(C(=O)NCCC(=O)NCCCC(=O)OCC)cc1 | 0.1 | 94.2* | 0.1 | nt | 0.8 | 3.2
Cc1ccccc1-n1c(SCC(=O)N/N=C/C=C/c2ccccc2[N+](=O)[O-])nc2ccccc2c1=O | 5.0 | -0.4 | -1.2 | -1.0 | -8.7 | 63.1*
Cc1ccc(S(=O)(=O)N2CCN(C(=O)c3sccc3-c3ccccc3)CC2)cc1 | 2.8 | nt | 1.1 | nt | 3.2 | nt
COc1ccc(N2CCN(Cc3oc(CO)cc(=O)c3O)CC2)cc1 | 22.5 | -98.4 | 53.5* | 16.0 | 42.1* | -9.8
COc1ccc(-c2csc(NC(=S)NC(=O)c3cccs3)n2)cc1Br | 6.8 | 2.6 | 2.9 | nt | 1.1 | 14.7
Cc1ncc(C[n+]2ccc(C)c(C)c2)c(N)n1 | 4.8 | nt | 1.5 | nt | 5.2 | nt
CCOc1ccccc1C(=O)Nc1ccc2nc(N3CCN(c4ncccn4)CC3)cc(C)c2c1 | 1.9 | nt | 4.8 | nt | 3.2 | nt
CN1/C(=C/C2CC(=O)N(c3cccc4ccccc34)C2=O)C(C)(C)c2ccccc21 (stereo not drawn) | -27.6 | -38.3 | -40.1 | 0.0 | -66.6 | 53.9*
COc1cc([N+](=O)[O-])cc2cc(C(=O)N3CCCC3)c(=O)oc12 | 5.6 | 11.1 | 1.4 | 0.0 | 8.1 | 11.2
CCc1ccc(S(=O)(=O)/N=C2/C=C(Sc3ncn[nH]3)C(=O)c3ccccc32)cc1 | 4.2 | 39.7 | 26.5 | 1.0 | 32.3 | 101.4*
Cc1cccc(NC(=O)c2cc(-c3cc(Cl)ccc3O)n[nH]2)c1 | -2.1 | nt | -3.2 | nt | 4.5 | nt
O=C(Nc1ccc2nc(-c3cccs3)c(-c3cccs3)nc2c1)N1CCOCC1 | 4.0 | -1.8 | 10.3 | 3.0 | 8.6 | 12.5
Cc1ccccc1C(=O)N=c1c(C#N)cc2c(=O)n3cccc(C)c3nc2n1Cc1ccco1 | 9.8 | -16.2 | 18.8 | -3.0 | 15.1 | 3.3
CC(C)=C1C(=O)NN(c2ccc(F)c(Cl)c2)C1=O | -8.9 | -9.8 | -12.5 | 0.0 | -30.7 | -7.9
COCC(=O)Nc1ccccc1C(=O)Nc1ccc(OC)cc1 | 0.8 | -17.1 | 1.6 | -1.0 | -6.2 | 6.7
CCOC(=O)C1=C(Cc2ccc(C)cc2)C(=O)c2ccccc2C1=O | 42.8* | -15.9 | 27.1 | 0.0 | 36.8 | 66.7*
COC(=O)/C(=N/Nc1ccccc1)N1CCCc2ccccc21 | -7.6 | 94.7* | -1.5 | -2.0 | -5.0 | 18.7
CCN(c1ccc(F)cc1)S(=O)(=O)c1ccc2[nH]cc(C(=O)NCCCN3CCOCC3)c(=O)c2c1 | 4.1 | 32.4 | 6.0 | 0.0 | 1.1 | 30.7
SMILES | GLD-1 RNA inh | Mcl1-Bid inh | Bcl-xL primary | Mcl-1 Bim block | MCL1-BIM inh | Mcl1-Noxa inh
Cc1ccc2c(c1)[C@H]1[C@H](CO2)[C@H](c2ccccc2)[C@]2(C)C(=O)N(Cc3ccc(Cl)cc3)CC(=O)N12 | -3.6 | nt | -5.3 | nt | -8.9 | nt
N#CC(C#N)=C1C=C2C=C(N3CCCCC3)CCC2CC1 (stereo not drawn) | 29.3 | -60.5 | 35.4* | -61.0 | 36.8 | -79.9
CC12CCC(=O)N1C(C(=O)Nc1ccc(F)c(Cl)c1)CS2 (stereo not drawn) | 3.2 | nt | -4.4 | nt | -1.3 | nt
Cc1ccc(NC(=O)CN2C(=O)N/C(=C/c3cc(C)n(-c4ccc(C(=O)O)cc4)c3C)C2=O)cc1 | nt | -122.7 | nt | 1.0 | nt | 76.0*
O=C(Nc1cc(Cl)ccc1Cl)c1noc2c1CCCC2 | 3.2 | -53.0 | 3.0 | nt | 4.1 | 14.1
BrC(=C\c1ccccc1)/C=N/N1CCN(c2ccccc2)CC1 | -2.0 | -42.6 | 5.9 | 43.0* | -1.2 | 24.0
Cc1ccc(/C=C/C(=O)OCC(=O)c2ccc3c(c2)NC(=O)CO3)o1 | 1.8 | nt | nt | nt | nt | nt
CNC(=O)C(=O)NCCN1CCN(C(=O)c2ccc([N+](=O)[O-])cc2)CC1 | -2.2 | 90.8* | -4.8 | 1.0 | -4.3 | -11.7
COc1cc(/C=N/NC(=O)CN(Cc2ccco2)S(=O)(=O)c2ccccc2)ccc1O | -1.7 | -22.6 | 5.9 | 45.0* | -2.1 | 23.6
COc1ccc(C(=O)/C=C/Nc2cccc(O)c2)cc1 | -1.9 | -30.9 | 45.5* | 5.0 | 48.3* | 5.9
COc1cc(N2CCCC2)c(OC)cc1/C=C(/C#N)c1cccc(F)c1 | -50.5 | -21.2 | -32.5 | -22.0 | -94.0 | 79.6*
COc1cc(NC(=S)NC(=O)c2ccccc2F)ccc1NC(=O)c1ccco1 | 6.7 | 52.8* | 7.3 | -7.0 | 11.6 | 32.5
O=C(NCc1ccco1)c1cccc2c1C(=O)c1ccc(N3CCCC3)cc1S2(=O)=O | 31.4* | nt | nt | nt | nt | nt
CCN1CC=C2C(C#N)=C(N)C(C#N)(C#N)C(CCc3ccccc3)C2C1 (stereo not drawn) | 109.5* | -29.2 | 155.3* | 0.0 | 182.8* | -12.8
OC(CNCC(c1ccco1)N1CCCCC1)c1ccccc1 (stereo not drawn) | 0.5 | 63.0* | -0.6 | 1.0 | 0.1 | 20.7
O=C(O)CC(NNC(=O)c1ccccc1)C(=O)Nc1ccc([N+](=O)[O-])cc1 (stereo not drawn) | -1.1 | -37.2 | 1.7 | nt | 0.6 | -1.0
c1ccc(CSc2ccc(-c3ccccn3)nn2)nc1 | 0.0 | -7.5 | 4.7 | -2.0 | 5.5 | 16.2
Cc1ccc(C(=O)Nc2nc(-c3ccc([N+](=O)[O-])cc3)cs2)o1 | 0.0 | 56.3* | 0.0 | -1.0 | 10.1 | 65.2*
Cc1cc(=O)[nH]c(N/N=C/C2=C(N3CCOCC3)C(=C\c3ccc(Cl)cc3)/CC2)n1 | 5.5 | 31.8 | -5.7 | -3.0 | -10.2 | 55.7*
O=C(COc1ccccc1)Nc1ccc2c(c1)Cc1cc(NC(=O)COc3ccccc3)ccc1-2 | 2.3 | 21.8 | 5.6 | 113.0* | -2.5 | 20.1
COCCN(C(=O)COC(=O)c1cccs1)c1c(N)n(Cc2ccccc2)c(=O)[nH]c1=O | -2.0 | nt | 0.4 | nt | -4.2 | nt
O=S1(=O)c2ccccc2N=NN1Cc1ccc(Cl)cc1 | 3.9 | 40.1 | 9.2 | 0.0 | 9.5 | 53.2*
Cc1ccc2nc(-c3ccc(NC(=O)CSc4nc(N)cc(=O)[nH]4)cc3)sc2c1 | -4.0 | 53.0* | -9.1 | nt | -13.6 | 32.0
CCCn1c(SCC(=O)NC2CCC(C)CC2)n[nH]c1=O (stereo not drawn) | 10.5 | nt | 40.9* | nt | 47.8* | nt
COc1cccc2c(=O)c(C(=O)O)c[nH]c12 | 8.5 | 14.4 | 6.0 | -2.0 | 5.5 | -76.1
COc1ccc(NCc2ccc([N+](=O)[O-])s2)c(OC)c1 | -0.6 | 11.9 | 7.2 | -1.0 | 0.8 | 53.0*
